The list is not random: actives were taken first. Their share in the collection is about 12%.
BAZ2B block – BAZ2B (human) inhibition. Q9UIF8. AlphaScreen BAZ2B-H3K14Ac peptide displacement. Potency, µM (doses to about 114 µM), actives largely listed as inhibitors. 4.4% of 360,000 active; also: nearly all actives have a fitted effect of over 60% in size
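Inhibition is scored as reduced AlphaScreen emission. The BAZ2B/b-H3(5-23)K14Ac complex (50 nM each) in PBS pH 7.4, 0.01% Tween-20 meets compound (up to 110 uM) for 30 min at RT before bead addition.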
L3MBTL1 block – L3MBTL1 (human) inhibition | AlphaScreen L3MBTL1–H3K9me1 peptide binding | Potency, µM (titrated, usually from 57.1 µM), usual class: inhibitors | 0.66% of 230,000 active | AID 485360 | Q9Y468; also: nearly all actives have a fitted effect of over 60% in size
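Read-out is AlphaScreen signal from streptavidin donor and nickel chelate acceptor beads (10 ug/mL final each) bridging L3MBTL1 (50 nM) and biotinylated K9-monomethylated H3(1-15) peptide (75 nM), after 30 min compound exposure at room temperature.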
HP1b chromo inh – inhibitors of HP1-beta chromodomain binding to methylated histone tails. 0.56% of 390,000 active. Potency, µM (doses to about 114 µM), most hits filed as inhibitors. AID 540317. P83916. AlphaScreen HP1-beta / biotin-H3K9me3 peptide binding; also: nearly all actives have a fitted effect of over 70% in size
Target sequence (P83916 whole entry, looked up): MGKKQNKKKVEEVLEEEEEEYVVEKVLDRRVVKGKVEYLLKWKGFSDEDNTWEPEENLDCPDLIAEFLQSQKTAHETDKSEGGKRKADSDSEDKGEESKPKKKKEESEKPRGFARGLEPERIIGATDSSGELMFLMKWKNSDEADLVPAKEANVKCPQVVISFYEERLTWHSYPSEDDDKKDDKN
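HP1-beta protein (50 nM final) preincubated 30 min at room temperature with biotinylated H3(1-18)K9me3 peptide (50 nM) in PBS pH 7.4, 0.01% Tween-20, then compound added for 30 min. AlphaScreen streptavidin donor/nickel chelate acceptor beads (10 ug/mL final), 30 min dark, luminescence read.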
JMJD2A Tudor – JMJD2A Tudor domain (human) inhibition | AlphaScreen JMJD2A-Tudor / H3K4me3 peptide binding | Potency, µM (top dose mostly 114 µM), actives largely listed as inhibitors | AID 504339 | O75164 | 4.4% of 390,000 active; also: nearly all actives have a fitted effect of over 50% in size
G9a inh – inhibitors of human histone lysine methyltransferase G9a; Q96KQ7; G9a H3K9 monomethylation, AlphaScreen, 2 h; Potency, µM (series often up to 102 µM), most hits filed as inhibitors; 8.8% of 350,000 active; also: nearly all actives have a fitted effect of over 75% in size
Target sequence (Q96KQ7 913-1193 limits assumed): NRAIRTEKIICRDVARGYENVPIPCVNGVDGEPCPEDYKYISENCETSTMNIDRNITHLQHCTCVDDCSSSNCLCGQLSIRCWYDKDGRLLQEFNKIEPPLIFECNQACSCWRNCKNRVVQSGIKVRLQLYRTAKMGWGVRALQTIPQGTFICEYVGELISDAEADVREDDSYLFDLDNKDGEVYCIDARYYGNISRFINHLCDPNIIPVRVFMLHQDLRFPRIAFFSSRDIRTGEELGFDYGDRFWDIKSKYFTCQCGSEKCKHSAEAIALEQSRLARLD
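Using a bead-based AlphaScreen, monomethylated H3K9 product from 2 h room-temperature reactions (G9a 20 nM, peptide 500 nM, SAM 20 uM) was detected with 0.5 ug/mL rabbit anti-H3K9me1 antibody.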
Sfp PPTase inh – Sfp phosphopantetheinyl transferase inhibition; AID 1490; Biochemical Sfp PPTase activity, qHTS; Q9F4F7; 3.5% of 310,000 active; Potency, µM, most hits filed as inhibitors;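 also: the enzyme is Sfp with the accession as filed and its product quenches rhodamine fluorescence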
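Reaction rates are the 30-min fluorescence difference (ex 525, em 598 nm) in wells containing 15 nM Sfp, 5 uM rhodamine-CoA and 12.5 uM BHQ-2-YbbR at pH 7.6 with 10 mM MgCl2.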
Hits are given with their value; [ ] = remark or other dose. Calls follow the shape of the dose curve; as a rule, active = well fitted curve in the direction sought with a large enough effect; inconclusive = small, poorly fitted or top-dose-only effect, or another doubt; inactive = no such curve, though single readings can be large; an effect the other way counts as inactive or inconclusive.

What do the screens show for `Nc1c(Cl)cc(C2=NCCn3c2c2ccc(C(F)(F)F)cc2[n+]3[O-])cc1Cl`?
BAZ2B block: inconclusive; L3MBTL1 block: inactive; HP1b chromo inh: inactive; JMJD2A Tudor: 4.5µM; G9a inh: inconclusive

How did Cc1ccc2nc(CN3CCN(C(=O)Nc4ccc(C)c(F)c4)CC3)oc2c1 do in these assays?
BAZ2B block: inactive; HP1b chromo inh: inactive; JMJD2A Tudor: inactive; G9a inh: inactive[12.7 µM]

Results for O=C(CNC(=O)c1ccncc1)N/N=C/c1ccccn1 ?
BAZ2B block: 79µM; HP1b chromo inh: inactive; JMJD2A Tudor: inconclusive; G9a inh: inactive; Sfp PPTase inh: 56µM

What do the screens show for `S=c1[nH]ncn1-c1ccccn1`?
BAZ2B block: inconclusive; L3MBTL1 block: inactive; HP1b chromo inh: inconclusive; JMJD2A Tudor: 20µM; G9a inh: inconclusive; Sfp PPTase inh: 22µM

How did CC1CCCC(NC(=O)COC(=O)c2ccc(N(C)C)cc2)C1C (configuration not stated) do in these assays?
BAZ2B block: inactive; HP1b chromo inh: inactive; JMJD2A Tudor: inactive; G9a inh: inactive; Sfp PPTase inh: inactive

How did Cc1cc(C)cc(NC(=O)CN2CCc3ccccc3C2)c1 do in these assays?
BAZ2B block: 32µM; L3MBTL1 block: inactive; HP1b chromo inh: inactive; JMJD2A Tudor: 40µM; G9a inh: inactive[0.501 µM]; Sfp PPTase inh: inactive

What do the screens show for `CN(CCCCCCN(C)Cc1ccccc1O)Cc1ccccc1O`?
BAZ2B block: 50.1µM; L3MBTL1 block: inactive; HP1b chromo inh: inconclusive; JMJD2A Tudor: 20µM; Sfp PPTase inh: inconclusive

How did C=C[C@@H]1[C@@H](C)[C@H](C)C(=O)C([C@H](O)C(C)C)[C@@H]1C (some centres not stated) do in these assays?
HP1b chromo inh: inactive; JMJD2A Tudor: inactive; Sfp PPTase inh: inactive

Results for Cc1nn(CC(=O)NCc2ccccc2Cl)c(=O)c2cccn12 ?
BAZ2B block: inactive; HP1b chromo inh: inactive; JMJD2A Tudor: inactive; G9a inh: inactive

Results for NC(=O)C1CCN(S(=O)(=O)c2ccc(N3CCCCS3(=O)=O)cc2)CC1 ?
BAZ2B block: inactive; HP1b chromo inh: inactive; JMJD2A Tudor: inactive; G9a inh: inactive[12.7 µM]

What do the screens show for `CCOc1ccc2nc(N3CCCC(C(=O)Nc4cc(Cl)c(OC)cc4OC)C3)sc2c1` (configuration not stated)?
BAZ2B block: inactive; HP1b chromo inh: inactive; JMJD2A Tudor: inactive; G9a inh: inactive

Results for COc1ccc2c(c1)C(c1ccc(N3CCOCC3)cc1)=NNC(c1cccnc1)=N2 ?
BAZ2B block: inconclusive; L3MBTL1 block: inactive; HP1b chromo inh: inactive; JMJD2A Tudor: inactive; G9a inh: inactive; Sfp PPTase inh: inactive

Results for CCN1C(=O)/C(=C\c2nc3ccccc3c(=O)n2-c2ccccc2)c2ccccc21 ?
BAZ2B block: 50.1µM; L3MBTL1 block: inactive; HP1b chromo inh: inactive; JMJD2A Tudor: 44.7µM; G9a inh: inconclusive; Sfp PPTase inh: inactive

Results for CC1CCCC(NC(=O)C2N(CCCN3CCCC3)C(=O)C3C(C(=O)Nc4ccc(Cl)cc4)C4C=CC32O4)C1C (configuration not stated) ?
BAZ2B block: inactive; HP1b chromo inh: inactive; JMJD2A Tudor: inactive; G9a inh: inactive[12.7 µM]; Sfp PPTase inh: inactive

Results for CC(=O)NS(=O)(=O)c1ccc2c(c1)C(=O)c1cc(S(=O)(=O)NC(C)=O)ccc1-2 ?
BAZ2B block: inactive; L3MBTL1 block: inactive[2.29 µM]; HP1b chromo inh: inactive; JMJD2A Tudor: inactive; G9a inh: inactive[0.501 µM]; Sfp PPTase inh: inactive

What do the screens show for `CCN1C(=O)C2(c3ccccc31)c1c(oc3ccc(C)cc3c1=O)C(=O)N2CCCOC(C)C` (configuration not stated)?
BAZ2B block: inactive; HP1b chromo inh: inactive; JMJD2A Tudor: inactive; G9a inh: inactive

What do the screens show for `O=C(N/N=C/c1ccnc2ccccc12)c1ccccc1O`?
BAZ2B block: inactive; HP1b chromo inh: inactive; JMJD2A Tudor: 100µM; G9a inh: inactive; Sfp PPTase inh: inactive

How did CC(C)c1ccc(NC(=O)[C@H]2O[C@@H]3OC(C)(C)O[C@@H]3[C@H]3OC(C)(C)O[C@H]32)cc1 do in these assays?
BAZ2B block: inactive; HP1b chromo inh: inactive; JMJD2A Tudor: inactive; G9a inh: inactive

What do the screens show for `CCN1C(=O)/C(=C\C=C\c2ccccc2[N+](=O)[O-])SC1=S`?
HP1b chromo inh: inconclusive; JMJD2A Tudor: inconclusive; G9a inh: 10µM; Sfp PPTase inh: inactive

How did CCOC(=O)c1ccc(NC(=O)c2noc3c2CCCC3)cc1 do in these assays?
BAZ2B block: inactive; HP1b chromo inh: inactive; JMJD2A Tudor: inactive; G9a inh: inactive

What do the screens show for `COC(=O)c1ccccc1NC(=O)c1sc2nc(C)cc(C)c2c1NC(=O)c1ccccc1Cl`?
BAZ2B block: inactive; HP1b chromo inh: inactive; JMJD2A Tudor: inactive; G9a inh: inactive

How did Cc1nn(-c2ccccc2)c2c1C(c1cccnc1)N1C=C(S(=O)(=O)N3CCCCC3)C=CC1=N2 (configuration not stated) do in these assays?
BAZ2B block: inactive; L3MBTL1 block: inactive; HP1b chromo inh: inactive; JMJD2A Tudor: inconclusive; G9a inh: 79µM; Sfp PPTase inh: inactive

Results for CCOc1cccc(C2C(C(=O)c3cccs3)=C(O)C(=O)N2Cc2cccnc2)c1 (configuration not stated) ?
BAZ2B block: inactive; L3MBTL1 block: inactive; HP1b chromo inh: inactive; JMJD2A Tudor: inactive; G9a inh: 56µM; Sfp PPTase inh: inactive

Results for COc1ccc(C(=O)Nc2cccc(-c3cn4ccsc4n3)c2)c(OC)c1 ?
BAZ2B block: inconclusive; HP1b chromo inh: inactive; JMJD2A Tudor: inactive; G9a inh: inactive

Results for CCc1nnc(NC(=O)CSc2nccn2Cc2ccc(Cl)cc2)s1 ?
BAZ2B block: inactive; HP1b chromo inh: inactive; JMJD2A Tudor: inactive; G9a inh: inactive

How did COc1ccc(C2C=C(c3ccc(Br)s3)Nc3ncnn32)cc1OC (configuration not stated) do in these assays?
BAZ2B block: inconclusive; L3MBTL1 block: inactive; G9a inh: 11.2µM; Sfp PPTase inh: 56.2µM

How did CCOC(=O)C(Cc1ccc(NC(=O)/C(=C/c2ccc(OC(C)=O)cc2)NC(C)=O)cc1)N1C(=O)c2ccccc2C1=O (configuration not stated) do in these assays?
BAZ2B block: inactive; L3MBTL1 block: inactive; HP1b chromo inh: inactive; JMJD2A Tudor: 89µM; G9a inh: inactive; Sfp PPTase inh: inactive

What do the screens show for `C/C(=N\NC(=S)Nc1ccccc1C)c1ccc(O)cc1`?
BAZ2B block: inconclusive; L3MBTL1 block: inactive; HP1b chromo inh: inconclusive; JMJD2A Tudor: inconclusive; G9a inh: 35µM; Sfp PPTase inh: 25µM

How did Cc1ccc(CNC(=O)C(=O)Nc2nccs2)cc1 do in these assays?
BAZ2B block: inconclusive; L3MBTL1 block: inactive; HP1b chromo inh: inactive; JMJD2A Tudor: inactive; G9a inh: 18µM; Sfp PPTase inh: inactive
